High-throughput results (PubChem BioAssay)
Hits are enriched below; roughly 3.5% of the tested compounds scored in any of these assays.
Myeloid diff MLP – promotes myeloid progenitor differentiation | calls only at 10 µM | AID 624256 | 360,000 tested, 1% active | ER-HoxA9 myeloid progenitors, lysozyme-GFP differentiation, flow cytometry;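 active = normalized GFP-positive differentiation at or above the plate's own cutoff, the solvent-only control mean plus 3 SD; inconclusive = no clear call, values can overlap the other calls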;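 also: cells exposed to compound for four days before flow analysis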
M1 PAM – human CHRM1 positive allosteric modulation. P11229. CHO-K1 hM1, Fluo-8 calcium fluorescence, ACh EC20; 0% = ACh EC20, 100% = maximal ACh. activation, % at 3 µM. 360,000 tested, 0.088% active. AID 588819; in the data active = activation above about 19%, passing the limit was not always enough
M1 antag – human CHRM1 antagonism; CHO-K1 hM1, Fluo-8 calcium fluorescence, ACh EC80 antagonist; inhibition, % at 3 µM; 360,000 tested, 1.3% active; AID 588852;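 active = percent inhibition above its own plate's cutoff, namely the mean of that plate's compound wells plus 3 SD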;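 also: peak over basal fluorescence ratio during 140 s after agonist addition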
CHRM1 agonist – agonists of human M1 muscarinic receptor; activation, % at 3 µM; P11229; AID 588814; 360,000 tested, 0.33% active; CHO-K1 hM1, Fluo-8 calcium fluorescence, agonist mode; 0% DMSO, 100% acetylcholine EC100;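 active = activation above the run's mean compound activation plus 3 SD, cut at about 16% in these data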;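 also: peak over basal fluorescence ratio within a 140 s kinetic read after compound addition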
SKN-1 block – inhibitors of C. elegans SKN-1. 360,000 tested, 0.49% active. inhibition, % at 21.8 µM. C. elegans VP596 Pgst-4::GFP/RFP ratio, acrylamide-induced, 24 h. AID 624304;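 active = interference check ratio from 0.5 to 1.5 plus GFP to RFP signal ratio inhibition reaching or exceeding a fixed threshold, cut at about 30% in these data, passing the limit was not always enough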
ATG4B inhibitor – ATG4B (human) cysteine protease inhibition; 340,000 tested, 0.51% active; Q9Y4P1; inhibition, % at 8.33 µM; ATG4B cleavage of LC3-PLA2, NBD-HPC fluorescence, 1 h; AID 504462; in the data active = inhibition above about 40%
Target sequence (Q9Y4P1 whole entry, looked up): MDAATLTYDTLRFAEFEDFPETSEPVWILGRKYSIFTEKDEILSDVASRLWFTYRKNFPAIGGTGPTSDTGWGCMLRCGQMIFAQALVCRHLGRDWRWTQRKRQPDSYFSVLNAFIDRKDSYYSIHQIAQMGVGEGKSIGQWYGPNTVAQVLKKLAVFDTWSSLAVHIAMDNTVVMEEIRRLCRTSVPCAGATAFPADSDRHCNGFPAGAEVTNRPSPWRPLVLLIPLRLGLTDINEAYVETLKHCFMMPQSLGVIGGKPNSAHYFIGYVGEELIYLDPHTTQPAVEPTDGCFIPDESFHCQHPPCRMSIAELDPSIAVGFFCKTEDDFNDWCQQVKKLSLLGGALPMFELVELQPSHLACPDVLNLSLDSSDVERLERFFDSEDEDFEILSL
Of the large screens only hits and unclear results are named; the others gave an inactive call.

N#C/C(=C\C1=C(N2CCOCC2)C(=C/c2cccc([N+](=O)[O-])c2)/CC1)C(=O)Nc1ccccc1F	none
CC1(C(=O)NS(=O)(=O)c2cccc(C#N)c2)CCN1C(=O)Cc1ccccc1Cl (stereo not given)	none (no result: ATG4B inhibitor)
COc1cc(N2CCCC2)c(OC)cc1/C=C(/C#N)c1cccc(F)c1	Myeloid diff MLP active
C[C@H](CO)N1C[C@H](C)[C@@H](CN(C)C(=O)NC2CCCCC2)Oc2ncc(Br)cc2C1=O	none (no result: ATG4B inhibitor)
COc1ccc(-n2ncc(C(C)NS(=O)(=O)c3cc(C)sc3C)c2C)cc1 (stereo not given)	none (no result: ATG4B inhibitor)
OC(COCc1ccco1)CN1CCN(C(c2ccccc2)c2ccccc2)CC1 (stereo not given)	M1 antag 67
CC(=O)N1CCN(Cc2cc(=O)oc3ccccc23)CC1	none (no result: ATG4B inhibitor)
COc1ccc(CNC(=O)C[C@H]2C(=O)N(CCc3ccccc3)C[C@@H]2Cc2ccccc2)cc1	none
Cc1cnc(C(=O)OCC(=O)c2ccccc2)cn1	none
CC1CCCC(C)N1C(=O)c1cc(-c2ccco2)on1 (stereo not given)	Myeloid diff MLP active
CCOC(=O)N1CCC(NCCNC(=O)c2ccccc2Cl)CC1	M1 antag 38, CHRM1 agonist 43
O=C(COC(=O)c1ccccc1Nc1ccccc1)NCc1ccccc1	none
Cc1ccc(C)n1/N=C1/NC(=O)CS1	ATG4B inhibitor 41.2
Cc1ccc(-c2nnc(Nc3ccc(OCC(N)=O)cc3)c3ccccc23)cc1S(N)(=O)=O	none
O=C(N[C@@H](Cc1ccccc1)C(=O)N1CCC2(CC1)NCCc1[nH]cnc12)c1cccc(Br)c1	M1 antag 39
Oc1ccc(Cl)cc1C=Nc1ccccc1Br	none
CCN(Cc1ccc(C#CCCO)cc1)CC1CCCN(CCc2cccc(F)c2)C1 (stereo not given)	M1 antag 51.9
Cc1ccc(SCC(=O)N=C2NC(=O)CS2)cc1	none
CC(=O)N(/N=C1\Sc2ccccc2C1=O)c1ccc(C)cc1C	Myeloid diff MLP active, SKN-1 block 43
Cc1ccc(S(=O)(=O)NC2=NCN(C3CCN(Cc4ccccc4)CC3)CN2)cc1	M1 antag 28.7
COc1ccc(-n2nnnc2C(c2cc3ccccc3o2)N2CCN(C/C=C/c3ccccc3)CC2)cc1 (stereo not given)	M1 antag 57.5 (no result: ATG4B inhibitor)
Nc1nc(Nc2ccccc2F)sc1C(=O)c1ccccc1	CHRM1 agonist 17
CCCn1nc2cc(C(=O)NCc3ccc(OC(F)(F)F)cc3)ccc2c1OCC	SKN-1 block 62.0
C(#Cc1ccccc1)C[N+]1(CC#Cc2ccccc2)CCCCC1	M1 antag 60
Cc1ccc(NC(=O)CC2Oc3ccc(C)cc3NC2=O)cc1 (stereo not given)	none
Cc1cc(Cl)ccc1N(CC(=O)N(C)Cc1ccccc1)S(C)(=O)=O	none (no result: ATG4B inhibitor)
CCN(CC)S(=O)(=O)c1ccc(C(=O)NC(=S)N(CCC#N)Cc2cccnc2)cc1	none
COC(=O)C1CCN(C2CN(C3CCCCC3)S(=O)(=O)C2)CC1 (stereo not given)	none (no result: ATG4B inhibitor)
CC1CCCC(C)N1C(=O)COc1ccc(C(=O)Nc2ccccc2N2CCOCC2)cc1 (stereo not given)	M1 antag 34.2
CCSc1nnc(-c2sc3nnc(-c4ccccc4)c(-c4ccccc4)c3c2N)o1	Myeloid diff MLP active
C=CCSC1=C(C#N)C(c2ccccc2Cl)C(C(=O)c2cccs2)C(O)(C(F)(F)F)N1 (stereo not given)	none
O=C(NC1=NCCS1)c1ccc(Cl)c(S(=O)(=O)N2CCOCC2)c1	none
COc1ccc(-n2nnnc2C(c2cccc3ccccc23)N2CCN(C/C=C/c3ccccc3)CC2)cc1 (stereo not given)	none (no result: ATG4B inhibitor)
CCCNC(=O)C1(C)CCCN(C(=O)Cc2ccc(OC)c(OC)c2)C1 (stereo not given)	none (no result: ATG4B inhibitor)
O=c1c2ccccc2nc(COc2ccccc2)n1/N=C/c1cn[nH]c1-c1ccccc1	Myeloid diff MLP active, M1 antag 28.4
COc1ccc(F)cc1C(=O)C1CCCN(Cc2cccn2-c2cccnc2)C1 (stereo not given)	none
O=C(CCNC(=O)c1ccco1)NNC(=O)c1ccc(Br)cc1	Myeloid diff MLP active
O=C(NC1CC1)C1CC(=O)N(c2cccc(Cl)c2)C1 (stereo not given)	Myeloid diff MLP active
NC[C@@H]1O[C@H](C23CC4CC(CC(C4)C2)C3)Cc2c1ccc(O)c2O	Myeloid diff MLP active
Cn1c2ccccc2c2cc(C(=O)OCC(=O)N3CC(=O)Nc4ccccc43)sc21	SKN-1 block 46.4
O=c1c(/C=N/Nc2ccccc2)c(Sc2nnnn2-c2ccccc2)nc2ccccn12	SKN-1 block 35.8
Cc1sc2ncnc(SCC(=O)NC(=O)NCc3ccco3)c2c1C	Myeloid diff MLP active
CCc1[nH]nc(C(=O)NC2CCCN(Cc3ccccc3F)C2)c1C (stereo not given)	M1 antag 40
Cc1ccc(S(=O)(=O)CCC(=O)O)cc1C	Myeloid diff MLP active
CN1CCN(c2ccncc2S(=O)(=O)N2CCCCC2)CC1	M1 antag 26.6
CC1CCc2cccc3c2N1c1cc(C#N)c(C#N)cc1O3 (stereo not given)	Myeloid diff MLP active
Cn1c(C(=O)NCCCN2CCCCCC2)cc2c(=O)n(C)c3ccccc3c21	Myeloid diff MLP inconclusive
COc1cccc(CN(C)C(=O)CCN=C2NS(=O)(=O)c3ccccc32)c1	none
COc1ccc(CCNc2ccc(C(CC(N)=O)NC(=O)c3ccccc3)cc2[N+](=O)[O-])cc1 (stereo not given)	Myeloid diff MLP active
CCOc1cccc(-c2nnc(SCC(=O)Nc3cccc(OC)c3)n2N)c1	none
Nn1c(SCC(=O)NCCc2ccc(F)cc2)nnc1C1CCCCC1	none
N#C/C(=C\c1coc2ccccc2c1=O)C(N)=S	none
COc1ncc(-c2ccc(N3C(c4ccsc4)=Cc4ccc(F)cc4C3CC(=O)c3ccco3)cc2)cn1 (stereo not given)	none (no result: M1 PAM, M1 antag, CHRM1 agonist, ATG4B inhibitor)
CCOC(=O)c1c(NC(C)=O)sc2c(OCCN(CC)CC)c(Br)ccc12	none
Cc1cccc(-c2nn(-c3ccccc3)cc2C(=O)N2CCN(C3CCS(=O)(=O)C3)CC2)c1 (stereo not given)	none
O=C(c1cc(COc2ccc3ncccc3c2)on1)N1CCCCCC1	none
C=C1C(=O)C=C2CN(C(=O)c3ccccc3)[C@@](Cc3ccc(F)cc3)(C(=O)OC)[C@@H]12	Myeloid diff MLP active, M1 antag 103, CHRM1 agonist 72
CCn1c(N2CCN(C(=S)NCC(C)C)CC2)nc2ccccc21	M1 antag 38.8
N=c1ccn(Cc2cccc(F)c2)cc1	Myeloid diff MLP inconclusive, M1 antag 41.7
CCCN(CCC)Cc1cc(=O)oc2cc(C)c(C)cc12	none (no result: ATG4B inhibitor)
C1=CC2(C=C1)OC21CCC2(C=CC3(C2)OC3C2CCCCC2)CC1 (stereo not given)	none (no result: ATG4B inhibitor)
CN(C)C/C=C/C(O)(c1ccccc1)c1ccccc1	M1 antag 96.5
CCN(c1ccc(NC(=O)COC(=O)C2CCN(c3ccc(C(F)(F)F)cn3)CC2)cc1)C(C)C	M1 antag 34.6
CC(OC(=O)c1cc(S(=O)(=O)N2CCOCC2)ccc1F)C(=O)NC1CCCC1 (stereo not given)	none
